# Compound activity (PubChem BioAssay)
# Sampled rows, rich in hits. Any-hit rate of the full collection: about 1%.
# hiPSC survival: hiPSC single-cell survival enhancement | ATPlite luminescence; 100% = ROCK inhibitor wells, 0% = DMSO | survival enhancement, % at 20 µM | 360,000 compounds, 0.044% hits | AID 602274; in the data active means survival enhancement above about 18%;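 further: cells exposed to compounds for 16 hours before the ATP read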
# V-ATPase pH: regulators of yeast V-ATPase proton transport; S. cerevisiae, pHLuorin cytosolic pH fluorescence; response, % at 10 µM; 350,000 compounds, 0.37% hits; AID 504577; in the data active means response mostly above about 7.3%, no sharp cut-off; inactive means mostly below about 5.4%; further: actives read high
# CTSL1 counter: cathepsin L1 inhibition, PFM18AAP counter-screen; AID 1906; 300,000 compounds, 0.49% hits; inhibition, % at 5.96 µM; recombinant F. hepatica cathepsin L1, Z-Leu-Arg-MCA fluorescence;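 active means inhibition above the mean of all tested compounds plus 3 SD, set per screening campaign, cut at about 17% in these data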;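 further: 0% = plate median of test compound wells and 100% = 1 µM Z-Phe-Ala-diazomethylketone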
# Yeast superoxide: yeast age-related superoxide inhibition as caloric restriction mimetic; S. cerevisiae aged cells, superoxide DHE fluorescence; stronger effect = lower value; superoxide response (% of plate mean), % at 10 µM; 330,000 compounds, 0.18% hits; AID 2690;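 active means superoxide response under a set limit, about three screen SD below normal, cut at about 65% in these data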;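 further: yeast aged for seven days with compound at 30 °C before DHE staining; 100% = average MFI of all compound-treated wells on the plate with controls excluded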
# Active calls of the source: *; . = no result given.
SMILES,hiPSC survival,V-ATPase pH,CTSL1 counter,Yeast superoxide
CCN(CC)C(=O)CC(c1ccc(F)cc1)c1ccco1 (stereo not given),-2.4,-1.0,49.1*,96.8
CCC1(C(=O)OC)NC(c2ccco2)C2C(=O)N(c3ccc(F)cc3)C(=O)C21 (stereo not given),1.7,0.3,-2.2,107.9
Cc1cc(=O)n2nc(N3CCCC(C(=O)N4CCN(c5ccccc5)CC4)C3)sc2n1 (stereo not given),-0.2,-1.4,17.4*,104.4
CCOc1cc(/C=N/NC(N)=S)cc(Br)c1OCc1ccccc1C,-3.6,3.5,2.9,108.7
CC(C)C[C@H](NC(=O)OC(C)(C)C)C(=O)N[C@@H](CO)[C@H](O)[C@@H]1C[C@@H]1C(=O)N1CCCC1,2.2,-2.8,45.1*,99.8
Cc1ccc(N2C(=O)C(Cl)=C(N3CCOCC3)C2=O)cc1Cl,-0.9,-0.5,38.3*,98.0
CC1CCc2c(sc(/N=C/N(C)C)c2C#N)C1 (stereo not given),-0.8,7.8,0.1,94.6
CN(C)S(=O)(=O)c1ccc(S(=O)(=O)N(Cc2ccco2)Cc2ccccc2Cl)cc1,-0.6,0.4,36.0*,85.3
Oc1oc(-c2ccco2)nc1C=Nc1ccccc1,-1.4,3.0,3.5,107.8
O=C(CCl)Nc1cccc(Oc2cnccn2)c1,-1.1,1.4,56.0*,99.6
COc1ccc(NC(=O)c2ccc(NC(=O)c3cccs3)cc2)cc1,-0.5,-3.4,1.2,76.9
Cc1ccccc1OC(C)C(=O)Nc1ccc(S(=O)(=O)Nc2nccs2)cc1 (stereo not given),0.8,5.5,-3.1,98.3
CC1CCN(C(=O)c2ccc(CNc3c(N4CCCC4)c(=O)c3=O)cc2)CC1,-0.8,0.8,17.9*,97.4
Nc1ccc2c(c1)C(=O)C(=O)c1ccccc1-2,-6.2,-1.1,112.2*,112.3
CCCCNC(=O)OCCNC(=O)Oc1cccc(C)c1,6.4,13.1,44.6*,125.2
Fc1cccc(Oc2nc3ccccc3n3cccc23)c1,-0.6,4.5,64.8*,91.2
O=c1c2ccccc2sn1-c1ccc(Cl)cc1Cl,-0.7,3.1,.,.
CC(C)CCNC(=O)c1cn(CC(C)C)c(=O)c2c1c1ccccc1n2C,0.3,1.9,2.7,100.9
O=C(CSc1nnc(-c2ccncc2)o1)Nc1cccc(F)c1,3.1,-1.8,-0.3,108.0
COC(=O)CN=C1OC(=O)N2C(=O)C3=C4[C@@H](C[C@H]5C(=O)N(c6ccccc6)C(=O)[C@H]5[C@H]4[C@@]12Cc1ccccc1)[C@H]1C(=O)N(c2ccccc2)C(=O)[C@H]1[C@H]3C,-0.5,-6.5,-1.6,86.6
Clc1ccc(-n2cnc3c(Cl)ncnc32)cc1Cl,3.6,1.9,.,.
C/C(N)=C(/C#N)C(=O)COC(=O)c1oc2ccccc2c1COC(C)C,-0.5,-2.2,-1.0,104.6
CCc1ccnc(NS(=O)(=O)c2ccc3c(c2)CCO3)c1,-0.5,-0.5,-4.0,91.5
CC(C)(C)c1ccc(NC(=O)c2ccc(=O)[nH]n2)cc1,0.0,1.9,-12.1,102.6
COc1ccc(NC(=O)N(C)C[C@@H]2OCc3ccccc3-c3c(n(C)c4ccccc34)C(=O)N([C@H](C)CO)C[C@H]2C)c(OC)c1,-1.0,-0.8,.,.
SMILES,hiPSC survival,V-ATPase pH,CTSL1 counter,Yeast superoxide
CCCN(C(=O)CSc1ccccc1C(=O)O)C1CCS(=O)(=O)C1 (stereo not given),-0.4,14.6*,.,111.1
Cc1ccccc1C(=O)NC(CC(C)C)C(=O)OCc1cc(=O)n2cc(Br)ccc2n1 (stereo not given),0.8,0.3,27.5*,94.4
O=C(CCl)NN=C(c1ccccc1)c1ccccc1,-1.9,1.9,37.4*,92.2
CCN(CC)CCCn1c(C)cc2c(c1=O)C(c1cccc(Cl)c1)C(C#N)=C(N)O2 (stereo not given),2.6,36.0*,.,.
C=CCOC1COC2C(OCC=C)COC12 (stereo not given),2.1,-1.3,.,.
N#Cc1ccccc1NC(=O)CN1CCOCC1,0.1,-3.5,3.8,100.1
COc1ccc(CN2C(=O)c3ccccc3C2C(=O)NC2CCC(C)CC2)c(OC)c1 (stereo not given),0.1,0.0,-2.1,95.6
Cc1cc(C)n2nc(CC(=O)NNC(=O)c3ccc(N(C)C)cc3)nc2n1,1.1,-1.3,36.3*,118.4
CC1CCCCC1NC(=O)COC(=O)CNC(=O)c1cccc(F)c1 (stereo not given),1.5,3.4,22.4*,90.1
O=C(NC1CCCCC1)N1CCCCCCC1,-0.5,2.1,18.1*,114.6
O=C(Cn1cnc2c(OCc3ccccc3)ncnc21)NCc1ccccn1,0.4,3.5,.,96.0
Cc1cc(C)cc(N(CC(=O)NC(C)(C)C)C(=O)CCC(=O)Nc2ccccn2)c1,-0.2,-4.1,-2.0,107.9
CSc1ccccc1C(=O)NCc1ccc(F)cc1,1.3,3.0,32.0*,82.3
CC(C)C[C@H](N)c1nnc(S(=O)(=O)Cc2cccc(F)c2)o1,-2.5,-1.9,72.3*,80.1
CCOc1c(Cl)cc(CNCC(C)C)cc1Cl,-0.6,19.8*,1.6,96.7
CCCCN1CCCCC1(C)C(=O)NCc1cccs1 (stereo not given),6.6,.,.,.
Cc1c(NC(=O)C2CC(c3cccc(Br)c3)=NO2)c(=O)n(-c2ccccc2)n1C (stereo not given),-0.4,0.4,17.0*,95.4
O=C(CCl)N1CCN(S(=O)(=O)c2ccc3ccccc3c2)CC1,0.3,2.3,19.2*,95.7
O=C(CC1CCCC1)N1CCN(S(=O)(=O)c2ccccc2)CC1,0.4,667.7*,.,103.9
CS(=O)(=O)c1cccc(-c2nnc(NC(=O)c3ccc(S(=O)(=O)N4CCCC4)cc3)o2)c1,-0.1,1.2,-0.2,102.7
Cc1ccc(S(=O)(=O)NC(=O)C2(C)CCN2C(=O)c2ccccc2)nc1 (stereo not given),3.6,.,.,.
COCCn1c(SCC(=O)Nc2cc(C)cc(C)c2)nc2ccccc2c1=O,-0.7,-4.1,-0.4,100.2
COc1cc(OC)cc(-c2c(-c3ccc(F)cc3)c3cc(-c4ccc(SC)cc4)ccc3n2C)c1,0.3,3.9,.,127.8
CNS(=O)(=O)c1ccc(NC(=O)c2ccccn2)cc1,2.2,3.6,0.8,77.0
COc1ccc(C(=O)/C=C/Nc2ccc(S(=O)(=O)Nc3cc(OC)nc(OC)n3)cc2)c(OC)c1,1.1,0.9,-2.4,97.2
SMILES,hiPSC survival,V-ATPase pH,CTSL1 counter,Yeast superoxide
O=[N+]([O-])c1cc(CN2CCN(c3ccccc3)CC2)c(O)c2ncccc12,12.8,6.6*,0.5,123.8
O=C1N=c2ccccc2=C1c1sc(=S)n(NC(=O)c2cccc(O)c2)c1O,-1.2,1.2,.,.
CCOC(=O)c1sc(=NC(=O)c2c(F)cccc2F)n(C)c1C,-0.4,2.1,18.4*,87.0
COc1ccc(OC)c(NC(=O)C(CC(C)C)NC(=O)C2CCCCC2)c1 (stereo not given),24.5*,-5.4,14.2,99.0
O=C(Cn1c(=O)oc2cc(S(=O)(=O)N3CCCCCC3)ccc21)NC1CCCCCCC1,1.7,-3.2,16.7*,114.3
CCCn1nc(C(=O)Nc2ccc3nc(N4CCOCC4)sc3c2)ccc1=O,-0.2,1.7,.,.
CCOC(=O)Cn1c(C)[n+](CC(=O)c2ccccc2)c2ccccc21,-0.6,-2.8,0.2,65.5*
